Experiment [1] is described as follows: NCI Yeast Anticancer Drug Screen. Data for the rad50 strain (AID 155).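 Further: 0% = growth of vehicle-only cultures of the same strain.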 The conditions noted are these: S. cerevisiae rad50 strain growth inhibition; at 50.0 µM; active compounds read high. In outline: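 Growth of the mutant yeast was measured after compound exposure and referenced to vehicle-treated cultures.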
A short description of experiment [2]: NCI Yeast Anticancer Drug Screen. Data for the mec2-1 strain (AID 157). The settings on record: S. cerevisiae mec2-1 strain, at 50.0 µM, active compounds read high. The method in brief: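 Readout is yeast growth inhibition, normalised to vehicle-treated controls, in the mec2-1 strain exposed to compound.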
The nature of experiment [3]: NCI Yeast Anticancer Drug Screen. Data for the sgs1 mgt1 strain (AID 161).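 Further: 0% = growth of cultures given vehicle only.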 The settings on record: S. cerevisiae sgs1 mgt1 strain, at 50.0 µM, active compounds read high. The method in brief: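 This yeast growth screen uses a strain with defined DNA-repair lesions; compound-treated growth is compared with vehicle-treated growth.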
Experiment [4] in a line: NCI Yeast Anticancer Drug Screen. Data for the cln2 rad14 strain (AID 165).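 Further: 0% = growth equal to vehicle treated cultures.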 The settings on record: S. cerevisiae cln2 rad14 strain, at 50.0 µM, active compounds read high. In outline:
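Relative to vehicle controls, growth inhibition of compound-treated cln2 rad14 yeast was recorded.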

Experiment [5] in a line: NCI Yeast Anticancer Drug Screen. Data for the bub3 strain (AID 167). The conditions noted are these: S. cerevisiae bub3 mutant strain, at 50.0 µM, active compounds read high. The method in brief: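 Whole-cell yeast assay. The mutant strain was incubated with compounds, and growth inhibition was determined by comparison with vehicle-treated cells.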
Experiment [6] in a line: NCI Yeast Anticancer Drug Screen. Data for the mlh1 rad18 strain (AID 175). The conditions noted are these: S. cerevisiae mlh1 rad18 strain growth inhibition; at 50.0 µM; active compounds read high. The method in brief: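 Test agents were incubated with a yeast strain of defined genotype (DNA damage repair defect). Inhibition of growth was derived by comparison with vehicle-exposed cultures.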

About 79,000 compounds went through this panel and 15% of them were active in at least one assay; those are over-represented in the sample as a whole. A number with no mark means an inactive call. The source made the active and inactive calls. No stated cut-off is given here; in the data, active means growth inhibition above about 70%; inactive means the rest.

As for `CCCOS(=O)(=O)O`, the growth inhibition was -13.7% in experiment [1]; -15.1% in experiment [2]; 1.7% in experiment [3]; 7% in experiment [4]; 6.65% in experiment [5]; 15.2% in experiment [6].
For the molecule `O=Cc1ccc(/C=C/C(=O)O)cc1`, the growth inhibition in experiment [1] is -1.55%; in experiment [2] it was -10.1%; in experiment [3], -4.85%; in experiment [4] it was 5.9%; in experiment [5], -8.55%; in experiment [6], 1.1%.
As for `Cc1cc(C)nc(NC(=O)COc2ccc(Cl)cc2)c1`, the growth inhibition in experiment [1] is -15.7%; in experiment [2], 5.95%; in experiment [3], -20.8%; in experiment [4] it was -39.7%; in experiment [5], -37.5%; in experiment [6], -14.8%.
Regarding `COc1ccc(/C(C)=N/NC(=O)c2ccncc2)c(OC)c1`, the growth inhibition in experiment [1] was -7.85%; in experiment [2], -20.6%; in experiment [3] it was -29.2%; in experiment [4], -29.4%; in experiment [5], -42.6%; in experiment [6], -33.1%.
With `c1c[nH]c(C2Nc3ccccc3CO2)c1` (stereo not drawn), the growth inhibition in experiment [1] was -11.4%; in experiment [2], -13.2%; in experiment [3], -18.9%; in experiment [4], -22.6%; in experiment [5] it was 1.3%; in experiment [6], 9.85%.
As to `CCN(CC)CCOC(=O)Nc1c(Cl)cccc1Cl`, the growth inhibition is -3.75% in experiment [1]; -16.7% in experiment [2]; 8.6% in experiment [3]; 9.4% in experiment [4]; 9.25% in experiment [5]; 6.05% in experiment [6].
On to `CC(c1ccccc1)N1COc2cc3c(cc2C1)CN(C(C)c1ccccc1)CO3` (stereo not drawn), for which the growth inhibition in experiment [1] is -11.8%; in experiment [2], 0.4%; in experiment [3], -6.8%; in experiment [4], -28.3%; in experiment [5], -1.3%; in experiment [6], 6.7%.
Regarding `O=C(Nc1ccc(F)cc1)Nc1cccc(C(=O)O)c1`, the growth inhibition in experiment [1] was 20%; in experiment [2], 7.9%; in experiment [3], 6.4%; in experiment [4], 7.6%; in experiment [5] it was 22.4%; in experiment [6], 12.2%.
As for `N#CCCCCN1CCOCC1`, the growth inhibition in experiment [1] is 10.3%; in experiment [2], -7.5%; in experiment [3] it was -21.7%; in experiment [4], 22.1%; in experiment [5], -8.9%; in experiment [6], 20.7%.
Consider `Cn1c2c(cc(-c3ccccc3)c1=O)COc1ccccc1-2`, for which the growth inhibition in experiment [1] was 31.1%; in experiment [2], -13.9%; in experiment [3] it was 26.2%; in experiment [4] it was 2.45%; in experiment [5], 23.7%; in experiment [6], 24.1%.
With `COC(=O)C(=[N+]=[N-])C(=O)c1ccc([N+](=O)[O-])cc1`, the growth inhibition was 65.5% in experiment [1]; 23.9% in experiment [2]; 40.1% in experiment [3]; 41.8% in experiment [4]; 20.6% in experiment [5]; 42.3% in experiment [6].
As for `CC1(Br)CC2OC3(Br)C=CC(C)(O)C2(CC1=O)C3(C)C` (stereo not drawn), the growth inhibition is 27.2% in experiment [1]; 10.8% in experiment [2]; 13.4% in experiment [3]; 15.7% in experiment [4]; 20.4% in experiment [5]; 25.9% in experiment [6].
`Cc1cc(O)c(C(C)C)cc1CN1CCCCC1`: the growth inhibition in experiment [1] is 0%; in experiment [2], -25.1%; in experiment [3] it was -14.2%; in experiment [4], 0.15%; in experiment [5], -2.85%; in experiment [6], -3.3%.
Turning to `Cc1ccc(S(=O)(=O)N/N=C(\c2nc3ccc([N+](=O)[O-])cc3[nH]c2=O)C(O)c2ccccc2Cl)cc1` (stereo not drawn), the growth inhibition was -1.2% in experiment [1]; -9.35% in experiment [2]; 11.6% in experiment [3]; 5.85% in experiment [4]; 10.3% in experiment [5]; 23.8% in experiment [6].
Turning to `O=Cc1cc(C=O)c2ccc(=O)[nH]c2n1`, the growth inhibition in experiment [1] is 4.75%; in experiment [2], 0.5%; in experiment [3], -8.55%; in experiment [4] it was 0.65%; in experiment [5], -1.25%; in experiment [6], -3.5%.
As to `O=C(O)c1ccc(O)c([N+](=O)[O-])c1`, the growth inhibition is 8.2% in experiment [1]; -33.5% in experiment [2]; 6.5% in experiment [3]; 9% in experiment [4]; 6.85% in experiment [5]; 27.2% in experiment [6].
Take `CN(CN(C)N=Nc1ccc(Br)cc1)CN(C)N=Nc1ccc(Br)cc1`: the growth inhibition in experiment [1] is -0.7%; in experiment [2] it was 19.6%; in experiment [3], 4.45%; in experiment [4], 23.2%; in experiment [5], 5.1%; in experiment [6], 15%.
Take `O=C1C=CC2(CCC23C=CC(=O)O3)O1` (stereo not drawn): the growth inhibition in experiment [1] is 13%; in experiment [2] it was 1.95%; in experiment [3] it was 11%; in experiment [4] it was 4.2%; in experiment [5], 12.2%; in experiment [6] it was 20.1%.
On to `Nc1ncnc2c1nnn2C1CCC(CP(=O)(O)O)C1` (stereo not drawn), for which the growth inhibition in experiment [1] is 8.05%; in experiment [2], 4.45%; in experiment [3] it was -4.65%; in experiment [4], 17.9%; in experiment [5] it was 7.3%; in experiment [6] it was 21.6%.
As to `O=C(O)CC1CCCc2ccccc2C1CC(=O)O` (stereo not drawn), the growth inhibition is 5.25% in experiment [1]; -4.3% in experiment [2]; 10.4% in experiment [3]; 8.8% in experiment [4]; 6.85% in experiment [5]; 7.4% in experiment [6].
`CCN1CCCC(Nc2nc(Nc3cc(Cl)cc(Cl)c3)nc3ccc(Cl)cc23)C1` (stereo not drawn): the growth inhibition was 97.3% (active) in experiment [1]; 97.1% (active) in experiment [2]; 97.5% (active) in experiment [3]; 95.5% (active) in experiment [4]; 96.8% (active) in experiment [5]; 95.8% (active) in experiment [6].
Turning to `Cc1ccc(/C(O)=C/c2nc3ccc([N+](=O)[O-])cc3nc2/C=C(\O)c2ccc(C)cc2)cc1`, the growth inhibition is 13.8% in experiment [1]; -3.45% in experiment [2]; -23.1% in experiment [3]; -28.6% in experiment [4]; -19.2% in experiment [5]; -14% in experiment [6].
In the case of `C=CC(=NC(C)C)N(C)c1ccccc1`, the growth inhibition in experiment [1] was 5.2%; in experiment [2], 13.9%; in experiment [3], 1.7%; in experiment [4] it was -7.9%; in experiment [5], 26.5%; in experiment [6] it was -1.8%.
`NC(=O)CNC(=O)C(CO)NC(=O)OCc1ccccc1` (stereo not drawn): the growth inhibition in experiment [1] is 2.35%; in experiment [2], -10%; in experiment [3], 10.7%; in experiment [4], -6.2%; in experiment [5], -11.1%; in experiment [6], 0.3%.
As to `Cc1cc(Cl)ccc1OCCCC(=O)NC(Cc1ccccc1)C(=O)O` (stereo not drawn), the growth inhibition in experiment [1] is 4.85%; in experiment [2], 8.95%; in experiment [3] it was -2.15%; in experiment [4] it was 27.5%; in experiment [5], -4.2%; in experiment [6] it was 0%.
In the case of `O=C(O)C(Cc1ccccc1)C(=O)O.[NH2-].[NH2-].[Pt+2]`, the growth inhibition in experiment [1] was -11.7%; in experiment [2], -0.95%; in experiment [3] it was 10.9%; in experiment [4] it was 13.1%; in experiment [5], 1.25%; in experiment [6], 24.2%.
Take `O=C(Nc1c(C(=O)NC2CCCCC2)[nH]c(=O)[nH]c1=O)c1ccc(Cl)cc1`: the growth inhibition is -18.8% in experiment [1]; -1.35% in experiment [2]; -19.4% in experiment [3]; 2.85% in experiment [4]; -0.25% in experiment [5]; 5.5% in experiment [6].
On to `COc1ccc2c(c1CCl)C(=O)OC2`, for which the growth inhibition in experiment [1] is 13.6%; in experiment [2] it was -9.1%; in experiment [3], -2.05%; in experiment [4], -20.6%; in experiment [5], 12.2%; in experiment [6], -1.05%.
`C1=CCC(C(Nc2nncs2)Nc2nncs2)CC1` (stereo not drawn): the growth inhibition in experiment [1] is 6.25%; in experiment [2], 3.95%; in experiment [3], 19.6%; in experiment [4], 7.05%; in experiment [5] it was -24.9%; in experiment [6] it was 9.25%.
Consider `CN(C)c1nc(=NCc2ccncc2)ss1`, for which the growth inhibition in experiment [1] was -38.2%; in experiment [2], 8.45%; in experiment [3], 2%; in experiment [4] it was -45.4%; in experiment [5], 5.85%; in experiment [6], -16.8%.
Regarding `COc1ccc(/C=C2\NC(=S)N(/C=C3\C(=O)Oc4ccccc4C3=O)C2=O)cc1OC`, the growth inhibition is -5.85% in experiment [1]; -17.6% in experiment [2]; 13.1% in experiment [3]; -7.85% in experiment [4]; -13.8% in experiment [5]; 6.4% in experiment [6].
For `C[Si](C)(C)COC(N)=O`, the growth inhibition in experiment [1] is -5.5%; in experiment [2] it was 10.8%; in experiment [3], -12.4%; in experiment [4] it was 8.1%; in experiment [5] it was 9.4%; in experiment [6], 0.45%.
Turning to `CCCCCCCC[n+]1cccc(C#N)c1`, the growth inhibition in experiment [1] was 12.7%; in experiment [2], 23.6%; in experiment [3], 21.4%; in experiment [4], 16.7%; in experiment [5], 36%; in experiment [6] it was 19.1%.
As to `COc1ccc(C=O)c(C)c1`, the growth inhibition in experiment [1] was -4.05%; in experiment [2], -30.1%; in experiment [3], 4.15%; in experiment [4], 15.3%; in experiment [5], -15.8%; in experiment [6], -5.45%.
Consider `O=C(O)C1CC1(c1ccccc1)c1ccccc1` (stereo not drawn), for which the growth inhibition in experiment [1] is 18.6%; in experiment [2], 4.65%; in experiment [3], -1.05%; in experiment [4] it was -24.8%; in experiment [5] it was -12.2%; in experiment [6], 15.8%.
Consider `CC1=C[P+](c2ccccc2)(c2ccccc2)C=C(C)O1`, for which the growth inhibition in experiment [1] was 8.9%; in experiment [2] it was 3.55%; in experiment [3] it was 12.6%; in experiment [4], 0.65%; in experiment [5] it was 4.5%; in experiment [6] it was 4.25%.
In the case of `CC(C)(C)[Si](C)(C)OCCC1CC2(S(=O)(=O)C3=CC=C=C=C3)ON1CC2S(=O)(=O)c1ccccc1` (stereo not drawn), the growth inhibition in experiment [1] was 6.8%; in experiment [2], -6.2%; in experiment [3], -1.45%; in experiment [4], -23.9%; in experiment [5] it was -20.4%; in experiment [6] it was 17.1%.
In the case of `CC1=CC[N+](C)(C)C(C(N)=O)C1` (stereo not drawn), the growth inhibition in experiment [1] was -5%; in experiment [2] it was -12.8%; in experiment [3], -17.2%; in experiment [4], 9.95%; in experiment [5], 20.9%; in experiment [6], -18.1%.

The record behind these values is PubChem BioAssay (NCI).
